Screening results (PubChem BioAssay)
B2AR arrestin = recruits beta-arrestin to the human beta2-adrenergic receptor; Potency, µM (doses to about 46.1 µM), most hits filed as activators; beta-arrestin recruitment to beta2AR, cell-based reporter; P07550; hit rate 0.02% among 330,000; further: nearly all actives have a fitted effect of over 65% in size
IDH1 R132H inh = human IDH1 R132H inhibition; Potency, µM (series often up to 76.6 µM), actives largely listed as inhibitors; O75874; AID 602179; IDH1-R132H enzyme, NADPH consumption, diaphorase/resazurin fluorescence; hit rate 0.093% among 390,000; further: nearly all actives have a fitted effect of over 65% in size
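IDH1-R132H (0.5 ug/mL) preincubated 30 min with compound, then NADPH (0.016 mM) and alpha-KG (2 mM) added; 80 min at RT, pH 7.5. Remaining NADPH coupled via diaphorase/resazurin to fluorescence (540/590 nm); concentration-response curves normalized to no-enzyme control.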
a7 integrin act = activators of alpha7 integrin expression for muscular dystrophy; alpha7betagal myoblasts, beta-gal FDG fluorescence, 48 h; Potency, µM (top dose mostly 38.3 µM), usual class: activators; hit rate 0.064% among 350,000; AID 624291; further: nearly all actives have a fitted effect of over 60% in size
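Alpha7betagal+/- myoblasts (passage 13) were plated 16-24 hr, then exposed to compounds (1:260 dilution of DMSO stock) for 48 hours at 37C. After MPER lysis, β-galactosidase reporter activity was read as FDG fluorescence (ex 480/em 540) after 30 minutes.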
DRD3 agonist = D3 dopamine receptor (human) agonism | max activation, % | hit rate 0.58% among 410,000 | AID 652048 | P35462 | D3R DiscoveRx beta-arrestin cells, luminescence, 90 min; in the data active means max activation above about 30%
Target sequence (P35462 whole entry, looked up): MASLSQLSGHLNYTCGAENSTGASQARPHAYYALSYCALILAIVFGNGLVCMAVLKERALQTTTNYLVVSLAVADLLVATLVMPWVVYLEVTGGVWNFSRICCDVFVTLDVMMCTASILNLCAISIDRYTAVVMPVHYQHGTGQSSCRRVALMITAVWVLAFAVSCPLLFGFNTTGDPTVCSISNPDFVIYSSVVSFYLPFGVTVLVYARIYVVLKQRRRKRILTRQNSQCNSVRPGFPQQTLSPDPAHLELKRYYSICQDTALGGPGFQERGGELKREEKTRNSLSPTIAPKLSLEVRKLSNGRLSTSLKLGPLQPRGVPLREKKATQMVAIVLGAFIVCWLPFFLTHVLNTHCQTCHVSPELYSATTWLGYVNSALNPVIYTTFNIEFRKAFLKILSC
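Agonist mode: compounds and dopamine controls were applied to plated cells for 90 min at 37 degrees C after an overnight attachment at 1500 cells/well. Luminescent read-out followed 30 - 60 minutes at room temperature with DiscoveRx detection reagent.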
DRD3 antagonist = D3 dopamine receptor (human) antagonism; P35462; D3R cells, DiscoveRx beta-arrestin luminescence, antagonist mode; stronger effect = lower value; max response, negative = inhibition, %; hit rate 2.5% among 360,000; in the data active means max response below about -50%; inconclusive means no clear call, values can overlap the other calls
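Cells expressing the human receptor were seeded at 1500 cells/well, incubated overnight at 37 degrees C in 5% CO2, then exposed to library compounds with dopamine controls for 90 minutes at 37 degrees C before luminescent detection.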
A number is an active result; i = inactive; ? = inconclusive; nt = not tested or not shown. This is a sample that favours compounds with a hit; in the whole collection about 2.9% have one here. Unless noted, the call rests on the fitted dose curve; in most records, active means well fitted curve in the direction sought with a large enough effect; inconclusive means small, poorly fitted or top-dose-only effect, or another doubt; inactive means no such curve, though single readings can be large; an effect the other way counts as inactive or inconclusive.

SMILES | B2AR arrestin | IDH1 R132H inh | a7 integrin act | DRD3 agonist | DRD3 antagonist
CCCCCn1c(=O)[nH]c2cc(C(=O)NCc3ccc(C)cc3)ccc2c1=O | nt | i | nt | i | nt
CCC(C(=O)Nc1ccccc1OC)n1c(C(=O)OC)cc2sc(Cl)cc21 (configuration not stated) | nt | i | nt | i | nt
COc1ccccc1NS(=O)(=O)c1cccc(C(=O)NCC(c2ccco2)N(C)C)c1 (configuration not stated) | i | i | i | i | -68
COc1ccccc1CNc1ccc(Br)cn1 | i | i | i | 32.7 | i
Cc1cccc2c1-c1sc(C(=O)NCCCN3CCC(C)CC3)cc1CO2 | i | i | i | i | -95.3
Cc1ccccc1C(=O)Nc1cccc(C(=O)OCc2cc(=O)n3c4c(sc3n2)CCCC4)c1 | nt | i | nt | i | nt
CCc1c(C)nc2cc(-c3ccc(OC)c(OC)c3)nn2c1NCC1CC1 | i | i | i | 37.9 | i
Nc1nc(SCc2ccccc2)c2[nH]cnc2n1 | i | i | ? | i | i
O=C(N/N=C/c1cccc([N+](=O)[O-])c1O)C(O)(c1ccccc1)c1ccccc1 | i | i | i | i | -71
NC(=O)c1cccnc1Oc1ccc(Cl)cc1Cl | i | i | 10µM | i | i
COCOc1ccc(/C=C/C(=O)c2c(O)cc(OCOC)cc2OCOC)cc1 | nt | i | i | 43 | i
COc1ccc(-c2csc(NC(C)=O)n2)cc1OC | i | i | i | i | i
O=C(/C=C/c1cccc(Cl)c1)NNC(=O)c1ccncc1 | i | i | i | i | i
c1ccc(CN2CCC(Nc3ncnc4sccc34)CC2)cc1 | i | i | i | i | ?
CCOC(=O)N1CCN(C(=O)c2cccc(S(=O)(=O)Nc3ccccc3Cl)c2)CC1 | i | i | i | i | i
COC(=O)[C@H](CCSC)NC(=O)Cn1ccc(N)nc1=O | i | i | i | i | -51
Cc1cc(C)n(-c2nc(C)c(C)c(=O)n2CC(=O)Nc2ccc([N+](=O)[O-])cc2)n1 | nt | i | nt | i | nt
COc1ccccc1N1CCN(S(=O)(=O)c2ccc(F)c(C(=O)Nc3ccc(C)c(F)c3)c2)CC1 | nt | i | nt | i | nt
COC(=O)c1cccc(NC(=O)N(C)CCc2c(C)nn(C)c2C)c1 | nt | i | nt | i | nt
O=C(CN1CCCCC1)N1c2ccccc2CCc2ccccc21 | i | i | i | i | i
COC(=O)c1ccccc1NC1=C/C(=N\S(=O)(=O)c2ccc(C(=O)O)cc2)c2ccccc2C1=O | i | i | i | i | -99
CC(C)CC1NC(=O)N(CC(=O)N2c3ccccc3NC(=O)C2(C)C)C1=O (configuration not stated) | i | i | 5.62µM | i | i
NC(N)=NCC1COC2(CCCCC2)O1 (configuration not stated) | nt | nt | nt | i | nt
COc1ccc(Cl)cc1-c1cc(C(=O)Nc2ccc(F)cc2)[nH]n1 | nt | nt | nt | i | -69
Cc1ccc2c(c1)C(=O)C(=O)N2CCCOc1ccccc1 | i | i | i | i | -50.2
SMILES | B2AR arrestin | IDH1 R132H inh | a7 integrin act | DRD3 agonist | DRD3 antagonist
CN(C)S(=O)(=O)c1ccc(C(=O)Nc2nc3ccccc3[nH]2)cc1 | i | i | 8.91µM | i | i
CCN(CC(O)c1cccc(O)c1)C(=O)C12CC3CC(CC(C3)C1)C2 (configuration not stated) | i | i | i | i | -78
Cc1cccc(C)c1NC(=O)COC(=O)c1c2c(nc3ccccc13)/C(=C\c1ccc3c(c1)OCO3)CCC2 | i | i | ? | i | -57.6
COc1cc(OC)cc(C(=O)Nc2ccc(-c3nc4cc(C(C)C)ccc4o3)cc2)c1 | nt | ? | nt | i | nt
COc1ccc(Cl)cc1NC(=O)Nc1cccc([N+](=O)[O-])c1C | i | i | i | i | -76.1
COc1ccc(/C(C)=N/NC(=O)Cn2nc([N+](=O)[O-])cc2C)cc1 | i | i | i | 51 | i
O=C(Nc1cccc(Oc2ccccc2)c1)C1Cc2c(-c3ccc4c(c3)OCO4)ccnc2O1 (configuration not stated) | nt | nt | nt | i | i
CCC(O)c1nc2ccccc2n1CCOc1cc(C)cc(C)c1 (configuration not stated) | nt | i | nt | i | nt
CN1CCN(C(c2ccccn2)c2cc(Cl)c3cccnc3c2O)CC1 (configuration not stated) | ? | i | i | i | -125.9
Cc1ccc(Cl)c(OCCN2CCCC(C)C2)c1 (configuration not stated) | i | i | i | i | -68
COc1cccc(C(=O)N2CCN(C3CCCCC3)CC2)c1 | i | i | i | i | i
CC(C)c1cccc(C(C)C)c1OCCCCN1CCCC1 | i | i | i | i | -57.6
O=S(=O)(Nc1cccnc1)c1ccc(Cl)c(C(F)(F)F)c1 | nt | i | i | i | -51
O=C(CSc1ccc(-c2cccnc2)nn1)Nc1ccc(F)cc1 | i | i | i | i | -63.0
Cc1ccc2c(=O)c(C(=O)c3cccc(Cl)c3)cn(CC(=O)Nc3ccccc3C(F)(F)F)c2n1 | nt | i | nt | i | nt
CCOc1ccc(C(CC(=O)Nc2cc(C)c(Cl)cc2OC)N2Cc3ccccc3C2=O)cc1OC (configuration not stated) | nt | i | nt | i | nt
S=c1[nH]cc(-c2ccccc2)n1-c1ccccc1 | i | i | i | i | i
O=C(CCn1nnc2ccccc2c1=O)NCC1CCC(C(=O)O)CC1 (configuration not stated) | i | i | i | i | i
O=c1c2c3c(sc2nc2n1CCC2)CCC3 | i | i | i | i | -52
CC(C)C[C@H]1CNC(=S)N1C[C@H]1CCCN1C[C@H](Cc1ccc(O)cc1)N1C[C@H](CC(C)C)N(CC2CCCCCC2)C1=S | nt | nt | nt | i | -65
Cn1cccc1-c1cc(C(=O)N/N=C/c2ccc(F)cc2)[nH]n1 | i | i | i | i | -82
CCCc1nc2c(s1)CCc1onc(-c3ccc(Br)cc3)c1-2 | nt | i | i | 43 | i
Cc1cc(C)c2sc(N(Cc3cccnc3)C(=O)CCS(=O)(=O)c3ccccc3)nc2c1 | nt | i | nt | i | nt
CCOC(=O)c1sc(NS(=O)(=O)c2ccccc2Cl)nc1C | i | i | i | i | -70.0
